# Bioassay records: PubChem, National Center for Advancing Translational Sciences (NCATS)
# KB-V1 cytotox: qHTS assay for MDR1-selective chemotherapeutics: Primary screen using the drug-selected MDR subline cells KB-V1 | KB-V1 MDR cells viability, CellTiter-Glo, 72 h | 3.4% of 400,000 active | AID 1347076, 2019 | Potency, µM (top dose mostly 46.1 µM), usual class: cytotoxic; also: nearly all actives have a fitted effect of over 60% in size
#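 In this primary screen, KB-V1 cells overexpressing P-gp are incubated with library compounds (lowest to highest concentration) for 72 h at 37 degrees C before a luminescent ATP viability read.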
# HT1080NT lethal: qHTS for induction of synthetic lethality in tumor cells producing 2HG: qHTS for the HT-1080-NT fibrosarcoma cell line. Potency, µM (series often up to 46.1 µM), inactives show top-dose activity, negative = less viability, usual class: cytotoxic. 1.6% of 360,000 active. HT-1080-NT fibrosarcoma viability, CellTiter-Glo ATP luminescence, 48 h;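 also: NT is the 2HG producing partner of a matched IDH1 knockdown line; 0% = DMSO-treated cells and -100% = media-only wells without cells; nearly all actives have a fitted effect of over 55% in size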
#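 750 cells/well, RPMI + 5% FBS; 2 h settle, compound pin-transfer, 48 h at 37 degrees C. CellTiter-Glo 10 min RT, luminescence. Normalized to DMSO and media-only wells.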
# KB-3-1 cytotox: qHTS assay for MDR1-selective chemotherapeutics: Primary screen using the parental adenocarcinoma cell KB-3-1; KB-3-1 viability, CellTiter-Glo ATP luminescence, 72 h; Potency, µM (doses to about 46.1 µM), usual class: cytotoxic; 1.4% of 400,000 active; AID 1347075, 2019; also: nearly all actives have a fitted effect of over 60% in size
#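 72 h, 37 °C compound treatment of KB-3-1 parental cells; CellTiter-Glo added, 10 min, luminescence read. Data corrected against DMSO-only plates and normalized before curve fitting.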
# HT1080 IDH1KD tx: qHTS for induction of synthetic lethality in tumor cells producing 2HG: qHTS for the HT-1080-IDH1KD cell line | 2% of 360,000 active | Potency, µM (series often up to 46.1 µM), for the others: top-dose activity, negative = toxicity, hits mostly cytotoxic | HT-1080 IDH1 knockdown viability, ATP luminescence, 48 h | AID 686971, 2013;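 also: 0% = DMSO wells and -100% = cell-free medium wells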
#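 In this qHTS, HT-1080 cells depleted of IDH1 are exposed for 48 h at 37 °C to compound titrations. Toxicity is scored from CellTiter-Glo luminescence, with DMSO as full viability and medium alone as none.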
# * marks the source's active call; other numbers are inactive results; i = inactive; ? = inconclusive; . = not tested or not shown; ! = repeats disagree; [ ] = dose if it differs, or a comment. Shown are actives, neighbours in structure and some others; about 5.7% of the full set was active somewhere. Calls follow the shape of the dose curve; as a rule, active = well fitted curve in the direction sought with a large enough effect; inconclusive = small, poorly fitted or top-dose-only effect, or another doubt; inactive = no such curve, though single readings can be large; an effect the other way counts as inactive or inconclusive. Unless noted, % is scaled to controls: 0 for no effect and ±100 for the full control effect; potency is read from the fitted curve at half-maximal effect.
SMILES,KB-V1 cytotox,HT1080NT lethal,KB-3-1 cytotox,HT1080 IDH1KD tx
COc1cc(SC)ccc1C(=O)Nc1ccncc1,?,12%,i,-3%
COc1ccccc1C(=O)Nc1ccc(C(=O)OCc2cc(=O)n3ccsc3n2)cc1,i,.,i,.
Cn1cc(S(=O)(=O)N2CCCCCC2)cc1C(=O)N1CCN(c2ccc(Cl)cc2)CC1,?,.,i,.
c1ccc(-n2nnnc2Oc2cccc3cccnc23)cc1,?,7.9µM*,i,?
CC1Cc2ccccc2N1c1ncnc2nc[nH]c12 (stereo unspecified),i,1%,9.2µM*,2%
CCOc1ccc(CNC(=O)c2ccc3c(c2)c(C)c(C)n3Cc2ccccc2)cc1OC,i,.,i,.
COc1ccc(CN2CCN(c3cc(C)nc4c5c(C)cc(C)nc5nn34)CC2)cc1F,2.3µM*,-4%,i,10%
COc1cccc(-c2cnc3c(NC(C)=O)cc(-c4cccc(C(=O)NCCN(C)C)c4)cn23)c1,i,16µM*,i,?
Cc1ccc(Cl)cc1NC(=S)NCCCSC1CCCCC1,?,-30%,?,18µM*
COc1ccc(-c2cc(-c3ccccc3O)[nH]n2)cc1,i,?,i,?
O=C(NCC1CCCO1)/C(=C\c1cccc([N+](=O)[O-])c1)NC(=O)c1ccccc1 (stereo unspecified),i,13%,i,4%
Cc1cc(C)c(OCC(=O)Nc2ccccc2N2CCOCC2)c(C)c1,i,-11%,21µM*,?
Cc1occc1-c1nnc(SCC(=O)Nc2ccc(F)cc2)n1Cc1ccccc1,8.2µM*,21µM*,?,?
O=C(NCCNc1ccc([N+](=O)[O-])cc1)c1cccc(Br)c1,i,1%,i,13%
CCOc1ccc(NC(=O)CCc2nnc3n(C)c(=O)c4sccc4n23)cc1,i,.,i,.
O=S(=O)(c1ccccc1)c1nnn2c1nc(NCc1ccccc1)c1sccc12,i,.,i,.
CC1CCCC(C)N1C(=O)COC(=O)c1cccc(S(=O)(=O)N(C)c2ccccc2)c1 (stereo unspecified),i,-2%,i,-11%
CC(=O)COc1cc(C)cc2oc(=O)cc(-c3ccccc3)c12,i,6%,i,6%
CCOC(=O)Cc1csc(NC(=O)COc2ccc(C)cc2)n1,?,6%,i,4%
Cc1ccc(C(=O)Nc2ccc(C)c(S(=O)(=O)Nc3ccccc3Cl)c2)s1,?,-21%,23µM*,?
Nc1c(N(CCC2=CCCCC2)C(=O)COc2ccc(F)cc2Cl)c(=O)[nH]c(=O)n1Cc1ccccc1,?,18µM*,8.2µM*,10µM*
COc1ccc(-c2cc(-c3c(O)c(OC)c4occc4c3OC)[nH]n2)cc1,13µM*,?,?,?
Cc1ccccc1OCC(=O)Nc1ccc2c(c1)n(C)c(=O)n2C,13µM*,0%,i,-17%
O=C(Nc1ccccc1)Nc1ncc([N+](=O)[O-])s1,?,9.2µM*,18µM*,9.2µM*
O=C(NCc1noc2ccccc12)N1CCN(c2ccccc2)CC1,i,.,i,.
SMILES,KB-V1 cytotox,HT1080NT lethal,KB-3-1 cytotox,HT1080 IDH1KD tx
Cc1cc(NC(=O)CSc2nnc(-c3ccoc3C)o2)no1,i,11µM*,i,6.3µM*
Cc1ccc2nc(N3CCC(C(=O)NC4CCCCC4)CC3)sc2c1,i,0%,i,3%
Cc1cccc(NC(=O)c2ccc(N(Cc3ccccc3)S(C)(=O)=O)cc2)c1,?,.,i,.
O=C(N/N=C/c1ccc(O)c(O)c1)NC12CC3CC(CC(C3)C1)C2,i,-4%,i,?
CCCOc1ccc(C(=O)Nc2cc3nn(-c4ccc(CC)cc4)nc3cc2C)cc1,i,.,i,.
COc1ccc(CNc2nc(-c3ccco3)nn2S(=O)(=O)c2ccc3ccccc3c2)cc1OC,i,.,i,.
Cc1ccc(NC(=O)c2c(NC(=O)c3ccco3)sc3c2CCC(C(C)(C)C)C3)c(C)c1 (stereo unspecified),i,.,i,.
COc1cc(NC(=O)C2CCN(c3nc4ccccc4nc3C(F)(F)F)CC2)cc(OC)c1,?,.,i,.
O=C(CSc1ncnc2c1oc1ccccc12)Nc1cccc(F)c1,i,-12%,i,-16%
Cc1ccc(NC(=O)C2CCCN(c3nnc(C)c4c(C)n(-c5ccccc5)nc34)C2)cc1Cl (stereo unspecified),i,.,i,.
CCOc1c(Cl)cc(CNc2ccc(N3CCCC3)cc2)cc1OC,i,?,?,9.2µM*
COc1ccc(NS(=O)(=O)c2ccc(NC(C)=O)cc2)c(OC)c1,i,-22%,i,-29%
Cc1cccc(N2CCN(c3nc4ccc(C)cc4n4cnnc34)CC2C)c1 (stereo unspecified),i,.,i,.
CC1CCCCN1c1nc(-c2ccncc2)nc2ccccc12 (stereo unspecified),?,?,i,29µM*
COc1ccc(-c2ccc(C(c3c(C)[nH][nH]c3=O)c3c(C)[nH][nH]c3=O)o2)c([N+](=O)[O-])c1,?,8.2µM*,?,26µM*
Cc1cccc(Nc2nc(NC(C)C)nc(Oc3ccc(=O)n(C)n3)n2)c1,8.2µM*,0%,i,-26%
COc1cccc(NC(=O)CN(C)C(=O)/C=C/c2ccc(S(=O)(=O)N3CCCCCC3)cc2)c1,?,-15%,i,?
c1ccc(COc2ncnc3c2ncn3CCCNC2CCN(Cc3ccccc3)CC2)cc1,i,23µM*,?,18µM*
COc1ccccc1-n1cnc2cc(NCc3cccs3)ccc21,?,3.7µM*,1.2µM*,2.1µM*
Nc1cnccn1,i,.,i,.
CCCCN(C)Cc1c(O)ccc2c(-c3ccccc3)cc(=O)oc12,10µM*,-14%,?,-21%
O=C(Nc1ccc(Cl)c(C(F)(F)F)c1)c1cc2nc(-c3ccc4c(c3)OCO4)cc(C(F)(F)F)n2n1,i,.,i,.
C=CCN=c1scc(-c2ccc3c(c2)NC(=O)CO3)n1/N=C(\C)c1ccccn1,?,?,5.2µM*,?
CCOc1cc(CNc2ccc(C(=O)O)cc2)ccc1OCc1ccccc1,i,.,i,.
Cc1ccc(NC(=O)C2CCN(c3cc(C)nc4c(-c5ccc(Cl)cc5)c(C)nn34)CC2)c(C)c1,i,.,i,.
COc1ccc(N/C(N)=N/c2nc(C)cc(C)n2)cc1,i,3%,i,2%
